Read-out in assay [1]: C-C motif chemokine 2 (Homo sapiens) (UniProt P13500)
In words: BSK_KF3CT_MCP1: BioMAP Diversity Plus: KF3CT Assay for Monocyte Chemoattractant Protein 1 (MCP1/CCL2) Biomarker Activity (AID 2283073). Particulars: primary human keratinocytes with fibroblasts; actives raise or lower the signal. The method, boiled down:
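Biomarker MCP-1 is measured by ELISA in primary human keratinocytes co-cultured with foreskin fibroblasts, 24 h after chemical treatment; DMSO serves as the negative control and activity baseline.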

Read-out in assay [2]: Matrix Metallopeptidase 9 (MMP9), MMP9 (gene 4318)
In words: BSK_KF3CT_MMP9: BioMAP Diversity Plus: KF3CT Assay for Matrix Metallopeptidase 9 (MMP9) Biomarker Activity (AID 2283074).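 As to AC50: MMP9 protein level quantified by ELISA in the co-culture.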 Particulars: primary human keratinocytes with fibroblasts; actives raise or lower the signal. A digest of the protocol:
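ELISA read-out of MMP-9 at 24 h post-dosing in a co-culture of human skin keratinocytes and foreskin fibroblasts. Gain or loss of signal was fitted in both directions against DMSO.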

Read-out in assay [3]: urokinase plasminogen activator (uPA), PLAU (gene 5328)
In words: BSK_KF3CT_uPA: BioMAP Diversity Plus: KF3CT Assay for urokinase plasminogen activator (uPA) Biomarker Activity (AID 2283075). Conditions: primary human keratinocytes with fibroblasts; actives raise or lower the signal. A digest of the protocol: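 Skin co-culture (keratinocytes + foreskin fibroblasts), human primary; 24 h post-dose; uPA by ELISA; gain/loss fit vs DMSO baseline.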

Read-out in assay [4]: CD40, CD40 (gene 958)
Nature of the assay: BSK_LPS_CD40: BioMAP Diversity Plus: LPS Assay for CD40 Biomarker Activity (AID 2283076). Particulars: primary human HUVEC with PBMC; actives raise or lower the signal. A digest of the protocol: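 Using a multiplexed primary human co-culture (umbilical vein endothelium plus PBMC), CD40 was read by ELISA 24 h after dosing, with cytotoxicity tracked by sulforhodamine B staining of parallel cultures and activity fitted bidirectionally versus DMSO.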

Read-out in assay [5]: E-selectin (Homo sapiens) (UniProt P16581)
Nature of the assay: BSK_LPS_Eselectin: BioMAP Diversity Plus: LPS Assay for Eselectin Biomarker Activity (AID 2283077). Conditions: primary human HUVEC with PBMC; actives raise or lower the signal. The method, boiled down: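 Dose chemical onto LPS-driven HUVEC/PBMC co-culture; after 24 h, run ELISA for E-selectin; fit up- and down-going responses relative to DMSO control.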

Read-out in assay [6]: Interleukin-8 (IL8), CXCL8 (gene 3576)
Nature of the assay: BSK_LPS_IL8: BioMAP Diversity Plus: LPS Assay for Interleukin-8 (IL8) Biomarker Activity (AID 2283078). Conditions: primary human HUVEC with PBMC; actives raise or lower the signal. A digest of the protocol:
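In this LPS system, chemical-treated human umbilical vein endothelium/PBMC co-cultures were harvested at 24 h for IL-8 ELISA.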

Read-out in assay [7]: Interleukin-1 alpha (IL1a), IL1A (gene 3552)
Nature of the assay: BSK_LPS_IL1a: BioMAP Diversity Plus: LPS Assay for Interleukin-1 alpha (IL1a) Biomarker Activity (AID 2283080). Conditions: primary human HUVEC with PBMC; actives raise or lower the signal. A digest of the protocol: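 Primary human HUVEC and PBMC co-culture stimulated with LPS is dosed and harvested at 24 h. Both increases and decreases in ELISA-measured IL-1a are scored relative to DMSO.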

Read-out in assay [8]: Monocyte Chemoattractant Protein-1 (MCP1), CCL2 (gene 6347)
Nature of the assay: BSK_LPS_MCP1: BioMAP Diversity Plus: LPS Assay for Monocyte Chemoattractant Protein-1 (MCP1) Biomarker Activity (AID 2283081).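 As to AC50: secreted MCP-1 protein quantified by ELISA in culture supernatant.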 Particulars: primary human HUVEC with PBMC; actives raise or lower the signal. The method, boiled down: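 Values derive from bidirectional fitting against DMSO of ELISA-measured MCP-1 in a human primary endothelial and mononuclear cell co-culture, 24 h after chemical addition under LPS activation.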

The nature of assay [9]: BSK_LPS_PGE2: BioMAP Diversity Plus: LPS Assay for Prostaglandin E2 (PGE2) Biomarker Activity (AID 2283082). Particulars: primary human HUVEC with PBMC; actives raise or lower the signal. A digest of the protocol: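 PGE2 release measured by ELISA in an LPS-activated co-culture of human umbilical vein endothelial cells and peripheral blood mononuclear cells, read at 24 h post-dosing. DMSO served as baseline for bidirectional curve fitting.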

Read-out in assay [10]: Macrophage colony-stimulating factor (MCSF), CSF1 (gene 1435)
Nature of the assay: BSK_LPS_MCSF: BioMAP Diversity Plus: LPS Assay for Macrophage colony-stimulating factor (MCSF) Biomarker Activity (AID 2283083). Conditions: primary human HUVEC with PBMC; actives raise or lower the signal. A digest of the protocol: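 Bidirectional fit versus DMSO of ELISA-measured M-CSF in co-cultured human umbilical vein endothelial cells and PBMC, sampled 24 h after dosing.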

Read-out in assay [11]: Tissue Factor, F3 (gene 2152)
Nature of the assay: BSK_LPS_TissueFactor: BioMAP Diversity Plus: LPS Assay for Tissue Factor Biomarker Activity (AID 2283084). Conditions: primary human HUVEC with PBMC; actives raise or lower the signal. A digest of the protocol:
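Read-out: CD142 ELISA, 24 h. System: LPS-driven human endothelial/PBMC co-culture. Analysis: up- or down-signal fitted against DMSO.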

Read-out in assay [12]: Vascular cell adhesion molecule 1 (VCAM1), VCAM1 (gene 7412)
In words: BSK_LPS_VCAM1: BioMAP Diversity Plus: LPS Assay for Vascular cell adhesion molecule 1 (VCAM1) Biomarker Activity (AID 2283086). Particulars: primary human HUVEC with PBMC; actives raise or lower the signal. The method, boiled down:
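VCAM-1 quantified by ELISA in an LPS-activated co-culture of human endothelial cells and peripheral blood mononuclear cells, read 24 h post-treatment. Fitted in both directions versus DMSO; parallel SRB staining flags overt cytotoxicity.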

Read-out in a further assay: CD38, CD38 (gene 952)
Nature of the assay: BSK_SAg_CD38: BioMAP Diversity Plus: SAg Assay for CD38 Biomarker Activity (AID 2283087). Particulars: primary human HUVEC with PBMC; actives raise or lower the signal. A digest of the protocol: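 CD38 quantified by ELISA (fluorescence) in a superantigen-activated endothelial cell–PBMC co-culture at 24 h post-dose. Activity fitted in both directions relative to DMSO; parallel SRB and Alamar Blue cytotoxicity read-outs.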

Read-out in assay [13]: CD40, CD40 (gene 958)
In words: BSK_SAg_CD40: BioMAP Diversity Plus: SAg Assay for CD40 Biomarker Activity (AID 2283088). Conditions: primary human HUVEC with PBMC; actives raise or lower the signal. The method, boiled down:
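Endpoint derived by fitting increases or decreases versus DMSO controls. CD40 is detected by fluorescence ELISA in a human vascular co-culture of endothelium and PBMC at 24 h.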

Read-out in a further assay: CD69, CD69 (gene 969)
Nature of the assay: BSK_SAg_CD69: BioMAP Diversity Plus: SAg Assay for CD69 Biomarker Activity (AID 2283089).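 As to AC50: cell surface CD69 protein quantified by ELISA with fluorescence detection.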 Particulars: primary human HUVEC with PBMC; actives raise or lower the signal. A digest of the protocol:
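Primary human vascular co-culture (umbilical vein endothelium with peripheral blood mononuclear cells) exposed to test chemical for 24 h. CD69 levels quantified by fluorescence ELISA; DMSO served as negative control for bidirectional fitting.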

Read-out in assay [14]: Monocyte Chemoattractant Protein-1 (MCP1), CCL2 (gene 6347)
In words: BSK_SAg_MCP1: BioMAP Diversity Plus: SAg Assay for Monocyte Chemoattractant Protein-1 (MCP1) Biomarker Activity (AID 2283090). Conditions: primary human HUVEC with PBMC; actives raise or lower the signal. The method, boiled down: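 Values derive from bidirectional fitting of ELISA-measured MCP1 against DMSO controls. Readings were taken 24 h after dosing human vascular endothelial cells co-cultured with peripheral blood mononuclear cells under superantigen stimulation.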

Read-out in assay [15]: E-selectin (Homo sapiens) (UniProt P16581)
In words: BSK_SAg_Eselectin: BioMAP Diversity Plus: SAg Assay for Eselectin Biomarker Activity (AID 2283091). Particulars: primary human HUVEC with PBMC; actives raise or lower the signal. The method, boiled down:
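Endpoint values derive from bidirectional fitting relative to DMSO, using ELISA-measured E-selectin in a human vascular co-culture (umbilical vein endothelium plus PBMC) sampled 24 h after dosing.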

Read-out in assay [16]: Monokine induced gamma interferon (MIG), CXCL9 (gene 4283)
In words: BSK_SAg_MIG: BioMAP Diversity Plus: SAg Assay for Monokine induced gamma interferon (MIG) Biomarker Activity (AID 2283092). Particulars: primary human HUVEC with PBMC; actives raise or lower the signal. The method, boiled down: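 Endothelial cells and PBMC were co-cultured, exposed to test chemicals, and sampled 24 h later. MIG was measured by ELISA, and responses were fitted in both directions relative to DMSO.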

Read-out in assay [17]: Tumor necrosis factor (Homo sapiens) (UniProt P01375)
Nature of the assay: BSK_LPS_TNFa: BioMAP Diversity Plus: LPS Assay for Tumour Necrosis Factor alpha (TNFa) Biomarker Activity (AID 2283085).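 Also: TNFa protein level quantified by ELISA in the co-culture.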 Particulars: primary human HUVEC with PBMC; actives raise or lower the signal. The method, boiled down:
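TNFa was quantified by ELISA in LPS-activated co-cultures of human endothelial cells and PBMC, 24 h post-dosing. Both increases and decreases versus DMSO were fitted.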

Our source for the outcome and AC50 values is PubChem BioAssay (EPA / NIEHS).

The source made the active and inactive calls. The calls were made as follows: active = hit-call score of the fitted dose curve at least 0.9, where 1 is the maximum; inactive = score below 0.9.

E-selectin (Homo sapiens), sequence (P16581 whole entry, looked up): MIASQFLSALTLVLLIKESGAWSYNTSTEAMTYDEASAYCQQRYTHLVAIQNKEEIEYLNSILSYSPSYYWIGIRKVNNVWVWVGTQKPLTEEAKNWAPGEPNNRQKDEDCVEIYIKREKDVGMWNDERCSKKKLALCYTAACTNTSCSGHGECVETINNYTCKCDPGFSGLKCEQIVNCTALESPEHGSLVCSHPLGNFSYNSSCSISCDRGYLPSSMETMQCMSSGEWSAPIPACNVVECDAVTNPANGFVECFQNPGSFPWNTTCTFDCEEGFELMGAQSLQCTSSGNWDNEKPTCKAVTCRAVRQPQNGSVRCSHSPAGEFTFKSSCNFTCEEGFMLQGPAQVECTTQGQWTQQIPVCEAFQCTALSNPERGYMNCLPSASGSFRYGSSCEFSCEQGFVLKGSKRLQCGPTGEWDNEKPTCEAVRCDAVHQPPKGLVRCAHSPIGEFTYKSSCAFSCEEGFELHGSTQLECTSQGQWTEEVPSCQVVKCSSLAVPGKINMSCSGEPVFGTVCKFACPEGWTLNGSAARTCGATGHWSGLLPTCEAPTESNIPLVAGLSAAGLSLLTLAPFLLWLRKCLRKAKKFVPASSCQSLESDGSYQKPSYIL
Tumor necrosis factor (Homo sapiens), sequence (P01375 whole entry, looked up): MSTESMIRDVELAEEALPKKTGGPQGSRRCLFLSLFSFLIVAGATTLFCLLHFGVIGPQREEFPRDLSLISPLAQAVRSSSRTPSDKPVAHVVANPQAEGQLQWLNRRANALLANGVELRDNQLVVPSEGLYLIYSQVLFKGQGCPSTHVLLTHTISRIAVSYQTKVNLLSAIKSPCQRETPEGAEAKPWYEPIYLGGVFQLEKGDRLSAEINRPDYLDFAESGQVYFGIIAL

Consider `O=[N+]([O-])c1ccc(O)cc1`, for which the outcome is “inactive” in assay [1]; “inactive” in assay [2]; “inactive” in [3]; “inactive” in the assay with CD40, CD40 (gene 958) [4]; “inactive” in assay [5]; “inactive” in [6]. The result in assay [7], in assay [8], in [9], in [10], in assay [11] and in assay [12] was inactive. Moreover, the outcome was “inactive” in the assay with CD38, CD38 (gene 952); “inactive” with CD40, CD40 (gene 958) [13]; “inactive” with CD69, CD69 (gene 969); “inactive” in assay [14]; “inactive” in assay [15]; “inactive” in [16].

With `CC[C@H](C)[C@@H](C(=O)O)n1sc2ccccc2c1=O`, the outcome in assay [1] was “inactive”; in assay [2] it was “inactive”; in assay [3] it was “inactive”; with CD40, CD40 (gene 958) [4] it was “inactive”; in [5], “inactive”; in assay [6] it was “inactive”. For the same compound, the outcome in assay [8] is “inactive”; in assay [10] it was “inactive”; in assay [11], “inactive”; in the assay with CD38, CD38 (gene 952), “inactive”; in the assay with CD40, CD40 (gene 958) [13], “inactive”; with CD69, CD69 (gene 969) it was “inactive”. For the same compound, the result in [14], in [15] and in assay [16] was inactive. In addition, the AC50 in assay [7] was 25.9 µM (active); in assay [9], 32.2 µM (active); in assay [12] it was 26.5 µM (active).

As to `CCC(=C(c1ccc(O)cc1)c1ccc(OCCN(C)C)cc1)c1ccccc1`, the AC50 in [1] was 10.2 µM (active); in assay [2], 8.87 µM (active); in assay [3], 11.8 µM (active); with CD40, CD40 (gene 958) [4], 7.71 µM (active); in assay [5] it was 19.8 µM (active); in [6] it was 13.3 µM (active). Moreover, the AC50 is 8.66 µM (active) in assay [7]; 9.72 µM (active) in assay [8]; 19.8 µM (active) in assay [9]; 7.5 µM (active) in [10]; 13 µM (active) in assay [11]; 13.6 µM (active) in assay [17]. Further, the AC50 in [12] was 12.6 µM (active); with CD38, CD38 (gene 952) it was 8.38 µM (active); with CD40, CD40 (gene 958) [13], 11.1 µM (active); with CD69, CD69 (gene 969) it was 9.48 µM (active); in assay [14], 11.1 µM (active); in assay [15], 18.7 µM (active). In addition, the AC50 in [16] was 13.2 µM (active).

`CCN(CC)CCNc1ccc(CNC=O)c2sc3ccc(OC)cc3c(=O)c12`: the AC50 in assay [1] was 36.6 µM (active); in assay [2], 17.5 µM (active); in [3], 25.8 µM (active); with CD40, CD40 (gene 958) [4] it was 35.4 µM (active); in assay [5], 13.1 µM (active); in assay [6] it was 11.2 µM (active). Further, the AC50 in assay [7] is 11.8 µM (active); in assay [8], 20 µM (active); in [9], 4.06 µM (active); in assay [10], 20 µM (active); in assay [11], 25.5 µM (active); in assay [12], 14.4 µM (active). Moreover, the AC50 is 26.7 µM (active) with CD38, CD38 (gene 952); 27 µM (active) in the assay with CD40, CD40 (gene 958) [13]; 24.9 µM (active) with CD69, CD69 (gene 969); 20 µM (active) in [14]; 20 µM (active) in assay [15]; 36.4 µM (active) in assay [16].

`CCCCCCCCOC(=O)CCCCCCCCC(=O)OCCCCCCCC`: the outcome in assay [1] is “inactive”; in [2], “inactive”; in [3], “inactive”; with CD40, CD40 (gene 958) [4] it was “inactive”; in assay [5] it was “inactive”; in assay [6], “inactive”. The outcome in assay [7], in [8], in [9], in assay [10], in assay [11] and in assay [12] was inactive. The outcome with CD38, CD38 (gene 952) was “inactive”; in the assay with CD40, CD40 (gene 958) [13] it was “inactive”; with CD69, CD69 (gene 969), “inactive”; in assay [14], “inactive”; in [15], “inactive”; in assay [16], “inactive”.

One may read the AC50 as the midpoint of the concentration-response curve, whichever way the signal moves.
